# Screens deposited in PubChem by National Center for Advancing Translational Sciences (NCATS).
# A selection: hits, their analogues and other compounds. The true share with any hit is near 0.37%.
# TSG101-PTAP inh: blocks PTAP/TSG101 interaction to inhibit HIV-1 budding. Q99816. Fluorescence polarization, FITC-PTAP peptide / Tsg101 binding. Potency, µM (series often up to 115 µM), hits mostly inhibitors. 340,000 tested, under 10 active. AID 493005; active means well fitted inhibition curve with a large enough effect in the main read-out, with a control signal flat, not every such curve was filed as active; inconclusive means small, poorly fitted or top-dose-only effect, or effect the other way, or a change in a side signal; inactive means no such curve, though single readings can be large or run the other way
#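 Fluorescence anisotropy tracks displacement of a FITC-tagged PTAP peptide (50 nM) from the Tsg101 binding domain (10 uM), following a 20 min room-temperature incubation at pH 7.5.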
# ASM inhibitor: human S-ASM enzyme inhibition; P17405; placental ASM, HMU-PC fluorogenic substrate, 60 min; Potency, µM (doses to about 57.5 µM), most hits filed as inhibitors; 340,000 compounds, 0.006% hits
#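 Fluorogenic HMU-PC substrate (9 uM final) is turned over by placental ASM in 60 min at 37 C after a 10 min compound preincubation. Reaction ended by alkaline stop (pH 10), with fluorescence read at 386/447 nm.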
# TRPV1 potentiator: human TRPV1 potentiation; potentiation, % at 8.33 µM; Q8NER1; 320,000 compounds, 0.02% hits; TRPV1-expressing cells, Fluo-8 calcium influx, capsaicin EC20 potentiation; AID 540277; in the data active means potentiation above about 80%; inconclusive means between about 30% and that limit
# Target sequence (Q8NER1 whole entry, looked up): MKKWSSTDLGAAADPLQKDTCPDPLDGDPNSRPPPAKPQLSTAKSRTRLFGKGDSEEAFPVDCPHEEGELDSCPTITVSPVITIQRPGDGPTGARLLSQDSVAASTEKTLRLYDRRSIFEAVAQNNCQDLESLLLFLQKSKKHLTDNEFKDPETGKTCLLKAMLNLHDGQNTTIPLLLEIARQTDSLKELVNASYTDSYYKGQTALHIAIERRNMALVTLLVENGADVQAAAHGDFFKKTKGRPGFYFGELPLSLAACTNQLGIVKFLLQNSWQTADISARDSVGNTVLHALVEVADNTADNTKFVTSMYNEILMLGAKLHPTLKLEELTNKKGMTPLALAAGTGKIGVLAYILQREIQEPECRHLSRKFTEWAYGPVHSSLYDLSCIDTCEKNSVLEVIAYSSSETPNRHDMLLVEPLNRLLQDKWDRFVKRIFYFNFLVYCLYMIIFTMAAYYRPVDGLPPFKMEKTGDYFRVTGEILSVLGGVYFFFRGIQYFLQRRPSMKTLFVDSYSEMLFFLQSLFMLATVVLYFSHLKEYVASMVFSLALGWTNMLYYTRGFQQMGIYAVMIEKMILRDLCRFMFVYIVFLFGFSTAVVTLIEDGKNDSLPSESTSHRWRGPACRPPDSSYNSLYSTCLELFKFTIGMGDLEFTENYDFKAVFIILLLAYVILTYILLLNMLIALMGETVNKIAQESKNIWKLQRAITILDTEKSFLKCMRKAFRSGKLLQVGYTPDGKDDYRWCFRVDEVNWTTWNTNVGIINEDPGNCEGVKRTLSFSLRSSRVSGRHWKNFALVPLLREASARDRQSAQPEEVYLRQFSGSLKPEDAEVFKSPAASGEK
#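 Cells expressing TRPV1 were dye-loaded with Fluo-8 and read kinetically: 10 s baseline, 3 min after compound (agonist portion), then 2 min after EC20 capsaicin (allosteric enhancer portion). Calcium-bound dye fluorescence at 480/520 nm.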
# TRPV1 agonist: activates the human vanilloid receptor TRPV1 | TRPV1-expressing cells, Fluo-8 calcium influx, agonist mode | activation, % at 8.33 µM | 320,000 compounds, 0.19% hits; in the data active means activation above about 80%; inconclusive means between about 30% and that limit
#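 Cells expressing TRPV1 were dye-loaded with Fluo-8 and read kinetically: 10 s baseline, 3 min after compound (agonist portion), then 2 min after EC20 capsaicin (allosteric enhancer portion). Calcium-bound dye fluorescence at 480/520 nm.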
# AT treatment: potential ataxia-telangiectasia treatments restoring KAP-1 phosphorylation; F2112 A-T fibroblasts, KAP-1 phosphorylation AlphaLISA; neocarzinostatin DNA damage 30 min before lysis; Potency, µM (doses to about 57.5 µM), most hits filed as activators; 320,000 compounds, 0.19% hits; further: nearly all actives have a fitted effect of over 45% in size
#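 hTERT-immortalized A-T patient fibroblasts (F2112), 500 cells/well in OPTI-MEM, 1% FBS, got compounds for 60 min, then NCS for 30 min at 37C. Lysates were then assayed for phospho-KAP-1 by AlphaLISA (anti-pKAP1 donor, anti-KAP1 acceptor beads), 6 hr at 25C.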
# Numbers stand for hits; . = inactive; ? = inconclusive; / = no result given; [ ] = dose if it differs, or a comment. Unless noted, the call rests on the fitted dose curve; in most records, active means well fitted curve in the direction sought with a large enough effect; inconclusive means small, poorly fitted or top-dose-only effect, or another doubt; inactive means no such curve, though single readings can be large; an effect the other way counts as inactive or inconclusive.
SMILES,TSG101-PTAP inh,ASM inhibitor,TRPV1 potentiator,TRPV1 agonist,AT treatment
O=C1OCCN1C(=O)[C@H]1[C@H](c2ccc(Cl)cc2)C(c2cccc(Cl)c2)=NN1c1ccccc1,.,.,.,.,35.5µM
O=C(Nc1nc2ccccc2[nH]1)c1cccc(S(=O)(=O)N2CCOCC2)c1,.,.,.,80,.
CC(=O)NC(c1cc(F)c2cccnc2c1O)C(C)C (stereo not drawn),/,/,/,/,.
O=C(CCCOc1ccc(Cl)cc1)N1CCCCC1,.,.,.,90,.
N#CC1(c2ccc(NC(=O)c3ccccc3)cc2)CCCC1,/,/,.,?,.
Oc1ccccc1C1C=C(c2ccc3c(c2)OCO3)NC(c2ccc(F)c(Br)c2)N1 (stereo not drawn),/,/,.,.,/
CCC(C)c1ccc(NC(=S)NCc2ccccc2OC)cc1 (stereo not drawn),.,.,.,83,.
COc1ccc2sc(-c3ccc(N(C)C)cc3)c(C#CC(C)(C)O)c2c1,.,.,.,.,31.6µM
Cc1ccc(C(=O)Nc2ccc3cn[nH]c3c2)cc1S(=O)(=O)N1CCOCC1,.,.,.,92,.
O=C(/C(N=Nc1cccc([N+](=O)[O-])c1)=C(/O)c1ccc(Br)cc1)C(F)(F)F,/,/,.,.,.
CC(=O)Nc1cccc(C(=O)/C=C/c2ccc(Br)cc2)c1,.,/,.,.,25µM
O=C(COc1ccc([N+](=O)[O-])cc1)Nc1nnc(-c2cccnc2)s1,.,.,.,.,.
Cc1nc2cc(-c3cccc(F)c3)nn2c(C)c1CCC(=O)N1CCN(c2ccccn2)CC1,.,.,.,.,.
Cc1ccc(NC(=O)c2ccc(C)cc2)cc1,.,.,.,81,.
COc1ccc2c(n1)Sc1nc3ccccc3nc1N2,?,.,.,109.7,.
COc1ccc(-c2sc3ccc(OC)cc3c2C#CCCO)cc1,/,.,.,.,?
CC(=O)c1ccc(NC(=O)c2ccc(C)c(S(=O)(=O)N3CCOCC3)c2)cc1,.,.,.,?,.
O=C(Nc1cccc2cccnc12)C(Cl)(Cl)Cl,/,/,.,.,/
Cc1cc(C)c2cc(C(=O)Nc3ccc(C)c(F)c3)[nH]c2c1,.,.,.,?,.
CC(C)CC(=O)OC1C(N2CCOCC2)c2c(ccc(/C=C/C(=O)N3CCOCC3)c2O)OC1(C)C (stereo not drawn),.,.,.,81.0,.
CN(C)c1ccc(NC2=C(Cl)C(=O)c3ccccc3C2=O)cc1,.,.,.,.,.
COc1cc(S(=O)(=O)NCCCN2CCOCC2)ccc1-n1cnnn1,.,.,.,.,.
CCn1nc(C)c(CNC(=O)c2cc(COc3ccc(F)cc3Cl)on2)c1C,.,.,.,.,1.58µM
N#CC1(P(=O)(c2ccccc2)c2ccccc2)CCCC1,.,.,111,.,.
O=C(NC(NC(=S)N1CCOCC1)C(Cl)(Cl)Cl)c1ccc(Cl)cc1 (stereo not drawn),.,.,.,83.0,.
SMILES,TSG101-PTAP inh,ASM inhibitor,TRPV1 potentiator,TRPV1 agonist,AT treatment
CCOC(=O)Cc1c(C)c2ccc(N(CC)CC)cc2oc1=O,.,.,.,.,25µM
COC(=O)c1ccc(C(=O)N2CCCC(Nc3ccc(C(C)C)cc3)C2)nc1 (stereo not drawn),.,.,.,83,.
COc1ccc(CCN2C(=O)CC(C(N)=O)SC2=Nc2ccccc2)cc1OC (stereo not drawn),.,.,.,.,.
Cc1cccc(-c2noc(CCC(=O)Nc3ccc(C(N)=O)cc3)n2)c1,.,.,.,80.8,.
COc1ccccc1CNC(c1ccccc1)c1ccccc1,.,.,.,.,28µM
C/C(Cn1nnc2ccccc21)=N\NC(=O)c1ccc(Br)cc1,.,.,.,.,.
Cn1c2cc([N+](=O)[O-])sc2c2cnn(Cc3ccccc3F)c(=O)c21,/,/,/,/,.
Nn1c(Cc2ccccc2)nc2cc(Cl)ccc2c1=O,.,.,95.0,.,.
O=C(NCCNC(=O)c1ccccc1)c1ccccc1,.,.,.,.,.
Cc1cccc(C2=NN(c3ccc(Br)cc3)[C@@H](C(=O)N3CCOC3=O)[C@@H]2c2ccc(Cl)cc2)c1,.,.,/,/,.
CCOC(=O)c1cc(-c2ccc(N3CCOCC3)cc2)nn1-c1ccccc1,.,?,.,.,.
COc1ccc(CCNC(=O)Cc2ccccc2)cc1OC,.,.,.,.,.
COC(=O)C(Cc1c[nH]c2ccccc12)NC(=O)COc1ccc(Cl)cc1Cl (stereo not drawn),/,/,.,?,/
O=C1NC(=Nc2ccccc2)CS1,.,.,.,.,11.2µM
CC1(c2ccc(OC(F)F)cc2)NC(=O)N(CC(=O)Nc2ccc3[nH]c(=O)[nH]c3c2)C1=O (stereo not drawn),.,.,80.9,.,.
Fc1cccc(Cl)c1CNC(c1ccccc1)c1ccccc1,.,.,.,.,31.6µM
CCOc1ccc(S(=O)(=O)N2CCN=C2c2ccccc2)c(C)c1C,.,.,.,.,.
CN(C)c1ccc(N=Cc2nc(-c3ccccc3)oc2OC(=O)c2cccc(Cl)c2)cc1,?,/,.,80,.
CC(C)CCNC(=O)C1CCN(Cc2cccc(OCc3ccccc3)c2)CC1,.,.,.,92,.
Cc1ccc(NC(=O)c2ccc3c(c2)OCCO3)cc1C,.,.,.,85,.
CCC(=O)Nc1cccc(C(=O)/C=C/c2cc(Br)ccc2OC)c1,.,.,.,.,35µM
CCC(C)Sc1ccc([C@H]2N[C@@](CC(C)C)(C(=O)OC)[C@H]3C(=O)N(CC)C(=O)[C@@H]23)cc1 (stereo partly drawn),.,.,.,86.6,.
CC(C)OC(=O)c1c(-c2ccccc2)c(-c2ccccc2)nn(C)c1=O,/,/,.,?,/
CCCN1CNC(=S)N(c2ccccc2OC)C1,.,.,.,.,.
COc1ccc2sc(-c3ccc(N(C)C)cc3)c(C#Cc3cncn3C)c2c1,.,.,/,/,31.6µM
SMILES,TSG101-PTAP inh,ASM inhibitor,TRPV1 potentiator,TRPV1 agonist,AT treatment
O=C(Nc1ccccc1)c1ccc(NC2CCCCC2)c(S(=O)(=O)N2CCOCC2)c1,.,.,.,86,/
COc1ccccc1CNC(=S)Nc1ccc(F)cc1,.,.,.,.,.
O=C1NC[C@H](c2ccccc2)N(CCc2cc(C(F)(F)F)cc(C(F)(F)F)c2)C1=O,.,.,.,.,.
CN(C)S(=O)(=O)c1cccc(C(=O)N=C2N=C3C=CC(Cl)=CN3Cc3ccccc32)c1,.,.,.,.,0.708µM
CCC(=O)NC(c1cccs1)c1cc(Br)c2cccnc2c1O (stereo not drawn),/,/,/,/,.
COCCN(C(=O)COC(=O)/C=C/c1cccc(C(F)(F)F)c1)c1c(N)n(CC(C)C)c(=O)[nH]c1=O,.,.,/,/,.
